Screening data deposited in PubChem by National Center for Advancing Translational Sciences (NCATS).
Pf growth 96h: inhibits malaria parasite growth, 96 h. Potency, µM (highest dose often 28.7 µM), for the others: at the top dose activity change, negative = inhibition, usual class: inhibitors. 320,000 tested, 6.9% active. P. falciparum luciferase reporter growth, 96 h; also: potency is read from the fitted curve at half-maximal effect; % is scaled to controls: 0 for no effect and ±100 for the full control effect
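Delayed-death screen, second-generation endpoint: infected erythrocytes, 2% hematocrit, 0.05% parasitemia final; 96 hours at 37 C, 5% CO2; luciferase detection reagent; luminescence decrease equals reduced growth.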
Pf growth 48h: inhibits P. falciparum growth in the first generation, 48 h; P. falciparum luciferase growth in erythrocytes, 48 h; Potency, µM (series often up to 28.7 µM), inactives show at the top dose activity change, negative = inhibition, usual class: inhibitors; 310,000 tested, 5.9% active; also: potency is read from the fitted curve at half-maximal effect; % is scaled to controls: 0 for no effect and ±100 for the full control effect
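Growth was read as firefly luciferase luminescence after a 48 h, 37 C, 5% CO2 exposure of compounds to reporter-bearing P. falciparum cultures (0.1% parasitemia, 2% hematocrit final) in Albumax-supplemented RPMI 1640.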
Shiga inhibitor: blocks Shiga toxin action in Vero cells. inhibition, % at 38.7 µM. 290,000 tested, 9.2% active. AID 2315. Vero cells, Shiga toxin protein synthesis inhibition reporter; in the data active = inhibition mostly above about 28%, no sharp cut-off; inactive = mostly below about 43%; also: 0% is about no effect
LmPK inh: inhibitors of Leishmania mexicana pyruvate kinase; Q27686; purified LmPK, Kinase-Glo ATP luminescence, 1 h; Potency, µM (doses to about 57.5 µM), inactives show at the highest dose activity change, negative = inhibition, most hits filed as inhibitors; 290,000 tested, 0.37% active; also: potency is read from the fitted curve at half-maximal effect; % is scaled to controls: 0 for no effect and ±100 for the full control effect
Target sequence (Q27686 whole entry, looked up): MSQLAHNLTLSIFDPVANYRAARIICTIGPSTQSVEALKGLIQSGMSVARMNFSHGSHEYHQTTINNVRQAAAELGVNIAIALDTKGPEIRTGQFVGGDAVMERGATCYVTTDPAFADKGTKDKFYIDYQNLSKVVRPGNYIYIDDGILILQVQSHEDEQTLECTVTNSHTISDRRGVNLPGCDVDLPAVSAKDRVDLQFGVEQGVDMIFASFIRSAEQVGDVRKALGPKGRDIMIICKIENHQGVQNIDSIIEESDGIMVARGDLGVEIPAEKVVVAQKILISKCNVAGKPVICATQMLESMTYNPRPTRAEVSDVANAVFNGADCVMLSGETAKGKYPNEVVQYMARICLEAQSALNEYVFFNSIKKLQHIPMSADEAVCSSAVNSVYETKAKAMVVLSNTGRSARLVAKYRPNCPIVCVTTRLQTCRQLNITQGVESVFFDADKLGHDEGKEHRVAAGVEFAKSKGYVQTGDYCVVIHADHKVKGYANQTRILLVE
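Kinase-Glo luminescence read after 1 h RT reaction of 0.1 nM LmPK with 0.5 mM PEP and 0.1 mM ADP. Activity scaled between uninhibited and enzyme-free controls.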
Cycloheximide cs: counter-screen hit for Shiga toxin inhibitors, cycloheximide. cell reporter, cycloheximide protein synthesis inhibition counterscreen. max response, %. 300,000 tested, 12% active. AID 2314; in the data active = max response mostly above about 13%, no sharp cut-off; inactive = mostly below about 14%; also: read at 38.3 µM for the half of the compounds with a filed dose; 0% is about no effect
* = called active by the depositor; ? = inconclusive; nt = no result shown; [ ] = another dose, or the depositor's remark. Hits are enriched below; roughly 22% of the tested compounds scored in any of these assays. Unless noted, calls follow the shape of the dose curve; as a rule, active = well fitted inhibition curve with a large enough effect; inconclusive = small, poorly fitted or top-dose-only effect, or another doubt; inactive = no such curve, though single readings can be large or run the other way.

SMILES | Pf growth 96h | Pf growth 48h | Shiga inhibitor | LmPK inh | Cycloheximide cs
Cc1ccc(NC(=O)CNC(C)c2ccccc2)cc1 (stereo not drawn) | 27.7% | 33.9% | 49.8* | -1.8% | 29.2*
Cc1cc(C)n(CCNC(=O)c2ccc3c(c2)OCO3)n1 | 43.6% | 40.6% | 32.7 | -5.5% | 4.3
CSc1nc2ccc(NC(=O)C3=NNC(=O)CC3)cc2s1 | 9.7% | 0.0% | 46.6 | -3.0% | 16.5*
COc1ccc(CCNc2nc(-c3ccncc3)cs2)cc1OC | ? | -16.1% | 14.9 | 0.9% | 8.3
CCOc1cc(/C=N/NC(=O)c2nn(C)cc2Br)ccc1OCc1ccccc1Cl | ? | ? | 2.9 | 5.4% | -0.9
Oc1ccc(-c2nccc(-c3ccc(F)cc3)n2)cc1 | 109.5% | 125.2% | 88.0* | -3.4% | 80.7*
Clc1ccccc1CSc1snnc1-c1ccccc1 | 0.9% | 14.3% | 63.6* | -0.4% | 37.5*
COc1ccc(Nc2ncc(C(=O)N3CCC4(CC3)OCCO4)c3ccccc23)cc1 | 48.9% | -4.5% | 6.4 | -1.1% | -1.8
COc1ccc(CC(=O)Nc2ccc(F)c(F)c2F)cc1S(=O)(=O)N1CCOCC1 | ? | 11.7µM* | nt | nt | nt
CC(OC(=O)CNC(=O)c1ccc2ccccc2c1)C(=O)N(C)C1CCCCC1 (stereo not drawn) | 53.9% | 1.1% | nt | nt | nt
CCc1ccc(NC(=O)CSc2nc3ccccc3nc2N2CCCC2)cc1 | 2.62µM* | -9.8% | 1.8 | 1.4% | 1.9
CCCCCCCCCCn1ccc(=N)cc1 | ? | 0.208µM* | -19.2 | 9.8% | -0.2
Cc1cccn2c(=O)c3cc(C(=O)NCC4CCCO4)c(=N)n(C4CCCC4)c3nc12 (stereo not drawn) | -20.2% | ? | -4.4 | 5.1% | -3.1
Cc1cccc(Nc2ccc(C(=O)N3CCOCC3)cn2)c1 | ? | -4.1% | 65.6* | 2.7% | 46.1*
COC(=O)c1ccc(OCC(O)CNCC(c2ccc(OC)cc2)N(C)C)c(OC)c1 (stereo not drawn) | 17.4% | -8.8% | 52.3* | -3.4% | 18.0
O=C1C=C(c2cccc(CO)c2)C[C@@H](c2ccc(Cl)cc2)C1 | 0.465µM* | 0.329µM* | nt | nt | nt
COc1ccc(-c2cc(C(=O)Nc3c(F)cc(F)cc3Br)no2)cc1 | 8.28µM* | 30.4% | 67.3* | 4.8% | 15.6*
c1ccc2c(c1)oc1c(Nc3ccc4c(c3)OCO4)ncnc12 | 150.9% | 101.3% | 100.3* | -3.3% | 45.3*
Cc1nn(C)c(C(=O)N/N=C/c2cc3c(cc2Br)OCO3)c1Br | ? | ? | -4.4 | 0.2% | -2.0
Cc1nn(C)c2ncc(C(=O)c3ccccc3O)cc12 | -8.4% | -2.6% | -3.1 | 1.2% | 12.1
C=CCOc1ccc(-c2nc3c(c(=O)[nH]c(=O)n3CCC)n2CCCC)cc1 | 7.3% | -0.4% | 3.9 | 4.8% | -0.9
COc1ccc(S(=O)(=O)N2CCCCC2)cc1NC(=O)c1ccc(Cl)nc1 | ? | 14.7µM* | nt | nt | nt
O=C(CSc1ncc(-c2ccc(F)cc2)[nH]1)N1CCCCC1 | -25.4% | 65.4% | 43.6* | 2.4% | 25.6*
CCN(CC)S(=O)(=O)c1ccc(Nc2nc3ccccc3n3nnnc23)cc1 | -2.5% | 4.65µM* | 108.9* | -7.5% | 31.7*
COC(=O)c1ccc(C(c2c(C)n(C)n(-c3ccccc3)c2=O)c2c(C)n(C)n(-c3ccccc3)c2=O)cc1 | 6.57µM* | ? | nt | -4.5% | -1.1
SMILES | Pf growth 96h | Pf growth 48h | Shiga inhibitor | LmPK inh | Cycloheximide cs
COc1ccc(C)cc1NC(=O)c1ccoc1C | nt | 2.3% | 13.1 | -0.2% | -2.8
CCOC(=O)N1CCN(C(=O)CN(Cc2ccc(Cl)cc2)S(C)(=O)=O)CC1 | 0.6% | -5.9% | -24.5 | -0.2% | -2.8
CCOc1ccc(S(=O)(=O)N(C)c2ccc(OCC(=O)Nc3nc4ccccc4s3)cc2)cc1 | ? | 0.0% | -9.3 | 2.0% | 0.2
O=C(c1ccc(S(=O)(=O)N2CCOCC2)cc1)N1CCN(c2cccc(Cl)c2)CC1 | nt | -3.9% | -7.0 | 2.9% | -2.2
O=C(NCc1nc2ccccc2[nH]1)C1=C[C@H](c2ccccc2)C[C@H](OCc2ccc(CO)cc2)O1 | 1.65µM* | 1.04µM* | 28.9 | 1.0% | 14.8*
Cc1ccc(C(=O)C[n+]2cccc3ccccc32)cc1 | 4.15µM* | 13.1µM* | 8.0 | -1.0% | 0.5
Cc1ccccc1NC(=O)c1ccc2nccnc2c1 | ? | 39.8% | 24.0 | -1.4% | 9.0
Cc1ccc(CNC(=O)c2ccc(N3CCC4(CC3)CC(c3cccc(Br)c3)=NO4)c(NC(=O)c3c(Cl)cccc3Cl)c2)cc1 | 9.28µM* | 5.86µM* | nt | nt | nt
